Source: PubChem BioAssay (several laboratories)
PfHsp40 rescue – rescue of yeast from PfHsp40 toxicity, primary screen, S. cerevisiae, ATP luminescence | actives 0.68% (n = 340,000) | growth rescue, % at 12.5 µM | S. cerevisiae expressing PfHsp40, growth rescue; in the data active = growth rescue above about 28%, passing the limit was not always enough;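 also: yeast W303a lacking pdr1 and pdr3 grown in galactose medium; growth measured after three days at 30 °C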
SARS 3CLpro inh-1 – SARS-CoV 3CLpro protease inhibitors, primary screen, biochemical, quenched FRET. recombinant SARS-CoV 3CLpro, quenched FRET peptide cleavage. AID 1706, 2009. actives 0.14% (n = 290,000). inhibition, % at 6 µM; in the data active = inhibition above about 12%
BJeLR viability – MLPCN primary cell-based screen for lethality selective to Ras in HRASV12 cells | BJeLR (HRASV12) viability, CellTiter-Glo ATP luminescence, 48 h | inhibition, % (concentration not given with the values) | actives 0.17% (n = 300,000) | AID 1554, 2009; in the data active = inhibition above about 50%
MazEF act – activators of E. coli MazEF toxin-antitoxin RNase, primary screen, biochemical, fluorescence, uHTS; Endoribonuclease toxin MazF (Escherichia coli (strain K12)), P0AE70; FAM/BHQ RNA-DNA oligo cleavage fluorescence, 5 h; activation, % at 20 µM; actives 0.32% (n = 350,000); AID 504720, 2011; in the data active = activation above about 50%
Target sequence (P0AE70 whole entry, looked up): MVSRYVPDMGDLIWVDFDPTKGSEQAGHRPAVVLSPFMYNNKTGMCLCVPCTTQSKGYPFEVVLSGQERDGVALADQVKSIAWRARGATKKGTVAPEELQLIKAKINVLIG
Mtb BioA inh – M. tuberculosis BioA enzyme inhibitors, primary screen, biochemical, plate reader, single point, HTS; inhibition, % at 9.99 µM; 7,8-diaminopelargonic acid synthase BioA (Mycobacterium tuberculosis); AID 602481, 2012; purified M. tuberculosis BioA enzyme; actives 0.096% (n = 360,000); in the data active = inhibition above about 40%
Yp Topo-I inh – Yersinia pestis topoisomerase I inhibitors, primary screen, biochemical, cleavage product accumulation, plate reader, single point | activity, % at 10 µM | Y. pestis Topo-I cleavage product accumulation | DNA topoisomerase I (Yersinia pestis CO92) | AID 504884, 2011 | actives 0.064% (n = 360,000); in the data active = activity above about 50%, passing the limit was not always enough
SARS 3CLpro inh-2 – confirmation of SARS coronavirus 3C-like protease inhibitors, retest, confirmation, biochemical; shares compounds with SARS 3CLpro inh-1; QFRET protease activity assay, 3CLpro; inhibition, % at 6 µM; actives 36% (n = 380); AID 1879, 2009; in the data active = inhibition above about 13%
The depositor's hits bear a star; ? = inconclusive; / = no result shown. Compounds with a hit are over-represented: about 1.1% of the library has one in this group of screens.

SMILES | PfHsp40 rescue | SARS 3CLpro inh-1 | BJeLR viability | MazEF act | Mtb BioA inh | Yp Topo-I inh | SARS 3CLpro inh-2
C[C@H](O)C#Cc1ccc2c(c1)O[C@@H](CN(C)CC1CC1)[C@H](C)CN([C@H](C)CO)S2(=O)=O | / | / | / | / | -2 | / | /
O=S(=O)(Nc1ccc(S(=O)(=O)Nc2nccs2)cc1)c1ccc(Br)cc1 | -1 | 47* | -10 | -11 | 0 | 0 | 1
Cc1cccc(NC(=S)NN2CCOCC2)c1C | 0 | 13* | -20 | 3 | / | -5 | 0
CCCNC(=O)C[C@@H]1CC[C@H]2[C@H](COc3ccc(NC(=O)c4ccc(OC)cc4)cc3C(=O)N2C)O1 | / | / | / | / | 0 | / | /
C[C@@H]1CN([C@H](C)CO)C(=O)Cc2cc(NS(C)(=O)=O)ccc2O[C@H]1CN(C)S(=O)(=O)c1cccs1 | / | / | / | / | 3 | / | /
CC(C)c1cc(=O)oc2c3c4c(cc12)CCCN4CCC3 | -1 | 2 | -6 | 88* | 1 | 8 | /
CCCn1nnc(NC(=O)COc2ccc(C3CCCCC3)cc2)n1 | 2 | 14* | -10 | 4 | 0 | 8 | 1
O=C(Nc1ccccc1)c1sc(Cl)nc1-c1ccccc1 | -2 | 3 | 1 | 12 | -2 | 5 | /
CCn1c(COc2ccccc2)nnc1SCC(=O)C(C)(C)C | -2 | 15* | 2 | -3 | 3 | 7 | -2
Cc1cccc2cc3c(N)c(C#N)sc3nc12 | ? | 0 | -4 | 92* | 4 | -27 | /
Cc1nc2ccccc2n1/N=C/c1ccc([N+](=O)[O-])s1 | -2 | 5 | 11 | 49 | / | 1 | /
Cc1cc(=O)oc2cc(OC(C)C(=O)NCCCn3ccnc3)ccc12 (stereo not drawn) | 95* | -2 | -1 | 1 | 0 | 1 | /
O=C(C[C@@H]1C[C@@H]2c3cc(NS(=O)(=O)c4ccc(F)cc4)ccc3O[C@@H]2[C@H](CO)O1)NCC(F)(F)F | / | / | / | / | 0 | / | /
C[C@@H]1CN([C@H](C)CO)C(=O)c2cc(-c3cccc(C#N)c3)cnc2O[C@H]1CN(C)C(=O)C1CC1 | / | / | / | / | 2 | / | /
C[C@@H]1CN([C@@H](C)CO)C(=O)c2cc(C#CC3CCCCC3)cnc2O[C@H]1CN(C)S(=O)(=O)c1ccc(F)cc1 | / | / | / | / | -7 | / | /
O=C1C(=O)N(C/C=C/c2ccccc2)c2ccccc21 | -2 | 34* | 37 | 2 | -3 | 1 | 36*
Cc1ccc(-c2ccc3c(c2)O[C@@H](CN(C)Cc2ccncc2)[C@@H](C)CN([C@@H](C)CO)S3(=O)=O)cc1 | / | / | / | / | 1 | / | /
COc1cc(CNCCc2c[nH]c3ccccc23)cc(OC)c1 | 3 | 71* | 6 | 12 | -1 | -1 | -5
O=C(CCN1C(=O)c2ccccc2C1=O)NC(=S)Nc1cccc(Cl)c1 | 66* | -1 | -2 | 6 | -1 | -2 | /
CC(C)CS(=O)(=O)C1=NSC2=NC(=O)/C(=C\c3ccc(OC(=O)c4ccco4)cc3)C(=N)N21 | 0 | 13* | -3 | 2 | 1 | 17 | -1
COc1ccc(S(=O)(=O)Nc2ccc3c(c2)C(=O)N([C@H](C)CO)C[C@@H](C)[C@H](CN(C)C(=O)Nc2ccc(F)cc2)OCCCC[C@@H](C)O3)cc1 | / | / | / | / | -2 | / | /
C[C@@H]1CCCCO[C@@H](CN(C)C)[C@@H](C)CN([C@@H](C)CO)C(=O)c2cc(NC(=O)C3CCCCC3)ccc2O1 | / | / | / | / | -2 | / | /
COC(=O)[C@H](Cc1ccccc1)NC(=O)N1Cc2ccccc2C[C@H]1C(=O)OC | -1 | -4 | 2 | -6 | 0 | -2 | /
Cc1ccc(NC(=O)CN(C)C(=O)c2cccnc2Nc2cccc(C(F)(F)F)c2)cc1 | 567* | 13* | -7 | 3 | -2 | -13 | 12
CCOC(=O)c1cccc(NC(=O)/C=C/c2cccc([N+](=O)[O-])c2)c1 | 1 | 3 | 13 | -2 | -1 | 5 | /
SMILES | PfHsp40 rescue | SARS 3CLpro inh-1 | BJeLR viability | MazEF act | Mtb BioA inh | Yp Topo-I inh | SARS 3CLpro inh-2
C[C@H](CO)N1C[C@H](C)[C@@H](CN(C)C(=O)C2CCC2)Oc2ncc(-c3cccc(F)c3)cc2C1=O | / | / | / | / | 0 | / | /
Cc1ccccc1OCc1nnc(SCc2cc(=O)[nH]c3ccccc23)o1 | -1 | 1 | 17 | 65* | -1 | 10 | /
Cc1noc(C)c1NC(=O)Nc1cccc2c1O[C@H](CN(C)CC1CCCCC1)[C@@H](C)CN([C@@H](C)CO)C2=O | / | / | / | / | 1 | / | /
O=C(NCC[C@H]1CC[C@H](NS(=O)(=O)c2cccc(F)c2)[C@H](CO)O1)c1cnccn1 | / | / | / | / | -2 | / | /
COc1cc2c(C#N)c(N3CCCCC3)nc(N)c2c(N)n1 | 2 | 2 | -9 | 56* | -2 | -5 | /
Nc1ccc(C(=O)O)cc1 | 0 | / | 3 | -7 | -2 | -6 | /
Cc1cc(C(=O)c2ccccc2)c(NC(=O)CCl)s1 | 3 | 76* | 4 | -4 | / | 5 | 81*
O=C(C[C@H]1C=C[C@@H](NC(=O)C2CC2)[C@@H](CO)O1)Nc1nccs1 | / | / | / | / | 0 | / | /
COc1ccc(/C=C2\SC(=S)N(CCCCCC(=O)Nc3cc(C)on3)C2=O)cc1OC | -1 | -1 | -7 | 8 | -1 | 1 | /
Cc1noc(C)c1S(=O)(=O)Nc1ccc2c(c1)C(=O)N([C@H](C)CO)C[C@H](C)[C@@H](CN(C)S(C)(=O)=O)OCCCC[C@@H](C)O2 | / | / | / | / | -2 | / | /
CCN1C(=O)C(CC(=O)Nc2ccccc2Cl)N(NC(=O)c2cccc(F)c2)C1=S (stereo not drawn) | 122* | 2 | -3 | 7 | 0 | -8 | /
Clc1ccc(COn2c(-c3ccccc3)nc3ccccc32)cc1 | 3 | 3 | -2 | -7 | -1 | 59* | /
C[C@H](CO)N1C[C@H](C)[C@@H](CN(C)CC2CCCCC2)Oc2ccc(NS(=O)(=O)c3cn(C)cn3)cc2C1=O | / | / | / | / | 6 | / | /
Cc1ccc(C(=O)c2c3ccc([N+](=O)[O-])cc3[n+]([O-])n2CCC(N)=O)cc1 | 3 | 12* | 3 | 1 | 1 | 6 | 12
CCNC(=O)[C@@H]1[C@@H](CO)[C@@H]2Cn3c(ccc(-c4ccncc4)c3=O)[C@@H]2N1Cc1ccccc1 | / | / | / | / | 0 | / | /
O=Cc1c(C(=O)O)n(Cc2ccc(Cl)cc2)c2ccccc12 | -1 | 4 | -9 | -505 | / | 8 | /
CCCCCC(=O)NC(=S)Nc1ccc(NC(=O)c2ccco2)cc1 | 0 | -1 | -15 | 0 | / | 9 | /
